Our source for the outcome values is PubChem BioAssay AID1159574 (Broad Institute, 2015).

Measured potencies and affinities stand elsewhere. Activity calls are given as the source filed them.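 Rule for the calls: active = growth inhibitors whose fitted half-maximal dose is no more than twice the top valid dose; inconclusive = flat curve with 30 to 70% inhibition, or unreliable fit; inactive = the rest.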

This assay is described as follows: antimalarial activity against Dd2 parasites – SYBR Green fluorescence, erythrocytes, dry powder, set 2, dose response (AID 1159574).

As to `O=C(c1ccccc1F)N1CC(=O)N2[C@@H](CO)[C@H](c3ccc(-c4cccnc4)cc3)[C@@H]2C1`, the outcome was inactive.

On to `O=C(c1ccccc1F)N1CC(=O)N2[C@@H](CO)[C@@H](c3ccc(-c4cccnc4)cc3)[C@@H]2C1`, for which the call was inactive.
